Bioassay records as filed in PubChem BioAssay.
KCNQ2 enhance – potentiators of rat KCNQ2 potassium channel; Potassium voltage-gated channel subfamily KQT member 2 (Rattus norvegicus), O88943; CHO-K1 KCNQ2, FluxOR thallium flux fluorescence; active compounds read high; B-score at 10 µM; actives 0.54% (n = 310,000); AID 2239, 2010;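 active = fluorescence ratio B-score at least 3 SD of library B-scores, with initial fluorescence B-score within 3 of them, cut at about 5.3 in these data; same plate scores as AID 2156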;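 note: B-score of peak minus minimum over baseline fluorescence ratio after K+ and Tl+ stimulus; positive B-score means potentiation of KCNQ2 with more thallium influx and brighter signal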
KCNQ2 inh – rat KCNQ2 potassium channel inhibitors, primary screen, cell-based, CHO-K1, FluxOR thallium flux, B-score; Potassium voltage-gated channel subfamily KQT member 2 (Rattus norvegicus), O88943; B-score at 10 µM; 20 min; active compounds read low; actives 1.1% (n = 310,000);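 active = fluorescence ratio B-score at most minus 3 library SDs, with starting brightness B-score within 2 library SDs, cut at about -5.5 in these data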
KCNQ2 block conf – rat KCNQ2 potassium channel inhibitors, confirmation, cell-based, thallium flux; shares compounds with KCNQ2 inh; KCNQ2-expressing cells, inhibition; active compounds read low; activity change, negative = inhibition, % at 10 µM; actives 57% (n = 1,000); AID 493025, 2011;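 note: 0% = vehicle wells and values are ratio percent relative to vehicle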
KCNQ1 spec – human KCNQ1 channel inhibition, counter-screen for KCNQ2 inhibitor project, cell-based, FluxOR thallium flux; shares compounds with KCNQ2 inh; activity change, negative = inhibition, % at 10 µM; actives 15% (n = 1,000); KCNQ1-expressing cells, FluxOR thallium flux fluorescence; active compounds read low;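 active = activity change at least 3 SD of negative controls below their mean in both duplicate wells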;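 note: CHO cells stably transfected with KCNQ1 and depolarized by potassium stimulus; peak minus minimum fluorescence over baseline after thallium addition; 0% = vehicle negative control and -100% = blank without thallium stimulus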
Target sequence (P51787 whole entry, looked up): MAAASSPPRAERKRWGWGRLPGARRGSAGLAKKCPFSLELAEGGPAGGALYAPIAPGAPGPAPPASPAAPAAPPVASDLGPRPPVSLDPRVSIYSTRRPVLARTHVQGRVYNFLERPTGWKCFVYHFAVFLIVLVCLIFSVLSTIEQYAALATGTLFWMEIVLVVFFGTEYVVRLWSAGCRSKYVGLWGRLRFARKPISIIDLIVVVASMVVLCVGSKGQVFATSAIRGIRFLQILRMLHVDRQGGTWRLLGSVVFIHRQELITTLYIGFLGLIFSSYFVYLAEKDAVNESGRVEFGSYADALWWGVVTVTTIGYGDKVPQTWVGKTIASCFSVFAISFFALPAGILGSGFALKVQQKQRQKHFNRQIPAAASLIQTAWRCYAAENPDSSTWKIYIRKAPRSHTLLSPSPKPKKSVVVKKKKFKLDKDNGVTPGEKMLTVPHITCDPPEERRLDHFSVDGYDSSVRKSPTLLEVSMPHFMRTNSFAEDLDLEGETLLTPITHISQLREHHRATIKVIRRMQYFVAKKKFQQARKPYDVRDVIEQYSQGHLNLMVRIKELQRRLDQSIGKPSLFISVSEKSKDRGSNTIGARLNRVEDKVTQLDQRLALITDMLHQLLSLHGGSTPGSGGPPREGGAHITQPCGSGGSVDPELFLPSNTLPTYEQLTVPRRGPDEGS
CHO parental ctr – thallium flux change in parental CHO cells, counter-screen for KCNQ2 inhibitor project. shares compounds with KCNQ2 inh. active compounds read low. activity change, % at 10 µM. actives 14% (n = 1,000);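 note: 0% = vehicle negative controls with stimulus buffer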
KCNQ2 patch conf – rat KCNQ2 channel inhibitors, confirmation, cell-based, automated patch clamp, single concentration; shares compounds with KCNQ2 inh; KCNQ2-expressing cells, automated patch clamp current; calls only at 10 µM; actives 49% (n = 550); AID 588531, 2011
* = called active by the depositor; i = inactive; x = not tested or not shown; + = active, no number. Hits are enriched below; roughly 1.6% of the tested compounds scored in any of these assays. Unless noted, the rule behind the calls is not given here.

SMILES | KCNQ2 enhance | KCNQ2 inh | KCNQ2 block conf | KCNQ1 spec | CHO parental ctr | others
CC1C=CCC2C(=O)N(c3cccc(C(=O)Nc4ccc(F)cc4)c3)C(=O)C12 (configuration not stated) | x | i | x | x | x
O=C(NCc1ccc2c(c1)OCO2)c1ccc(N2CCCCCC2)c([N+](=O)[O-])c1 | 2.51 | i | x | x | x
COc1ccc(OC)c(/C=C/c2ccc3cccc(O)c3n2)c1 | 0.39 | i | x | x | x
C[N+](C)(C)C[C@H](O)CC(=O)[O-] | x | i | x | x | x
COCCn1cc(C(=O)NCc2ccco2)c2c3ccccc3n(C)c2c1=O | 0.07 | i | x | x | x
Cc1ccccc1CC1(CO)CCCN(C(=O)c2cccc(Cl)c2)C1 (configuration not stated) | -6.84 | -6.84* | -27.0%* | i | i | KCNQ2 patch conf=i
CC(Oc1cccc(Cl)c1)C(=O)Nc1ccccc1N1CCCCC1 (configuration not stated) | -7.09 | -7.09* | i | i | i
CC(C)c1ccc(/C=N/NC(=O)c2cccc(Cl)c2)cc1 | x | i | x | x | x
CC(=O)C(Cc1ccccc1)(Cc1ccccc1)C(C)=O | 0.24 | i | x | x | x
CC1C(=O)C(C)C(c2ccc3c(c2)OCO3)NC1c1ccc2c(c1)OCO2 (configuration not stated) | x | i | x | x | x
O=C(C[n+]1cc(-c2ccc(Cl)cc2)n2c1CCCCC2)c1ccccc1 | x | i | x | x | x
CCn1c(Cc2ccc(OC)cc2)nnc1SCC(=O)Nc1nc2ccccc2s1 | 0.18 | i | x | x | x
CCC(Sc1nc(C)cc(C)n1)C(=O)Nc1cc(C)on1 (configuration not stated) | x | i | x | x | x
COc1ccccc1N1CCN(/N=C/c2cc(Br)ccc2F)CC1 | -10.5 | -10.5* | -17.5%* | i | i | KCNQ2 patch conf=i
BrC(=C\c1ccccc1)/C=N/Nc1nc(N2CCOCC2)nc(N2CCOCC2)n1 | 0.25 | i | x | x | x
CCn1c(C(=O)N2CCC(Cc3ccccc3)CC2)cc2sccc21 | -7.24 | -7.24* | i | i | i
Cc1cc(C)c2c(N)c3cccc(C)c3nc2n1 | 1.02 | i | x | x | x
COc1cc(OC)c(-c2noc(C(=O)OC(C)(C)C)c2C(=O)OC(C)(C)C)c(OC)c1 | x | i | x | x | x
CCCOC(=O)C1C2C=CC(C3CC23)C1C(=O)OCC(=O)c1ccccc1 (configuration not stated) | -9.45 | -9.45* | i | i | i
O=S(=O)(NC1CCCCC1Oc1ccccc1)c1ccccc1 (configuration not stated) | x | i | x | x | x
COc1cc(C(=O)OCCNC(=O)c2ccncc2)cc(OC)c1OC | 0.21 | i | x | x | x
COc1ccc2c(c1)N(C(=O)CSc1n[nH]c(C)n1)C(C)(C)C=C2C | 1.4 | i | x | x | x
O=C(Nc1nc2ccccc2[nH]1)Nc1ccccc1F | x | i | x | x | x
CCOC(=O)c1nnn(CC(=O)N2N=C(c3ccccc3)CC2c2ccccc2)c1C(=O)OCC (configuration not stated) | 0.62 | i | x | x | x
CCOc1cc(-c2nc3ccccn3c2NCC2CCCO2)ccc1O (configuration not stated) | -9.55 | -9.55* | i | i | i
SMILES | KCNQ2 enhance | KCNQ2 inh | KCNQ2 block conf | KCNQ1 spec | CHO parental ctr | others
COc1ccc(CNn2c(-c3cccs3)nc3ccccc3c2=O)cc1OC | -9.22 | -9.22* | -40.5%* | i | i | KCNQ2 patch conf=+
CN(Cc1cccnc1)Cc1c(C(=O)N2CCc3ccccc3C2)nc2ccc(Cl)cn12 | x | i | x | x | x
CCOC(=O)c1c(NC(=O)c2ccccc2N(C)S(=O)(=O)c2ccccc2)sc2c1CCCC2 | x | i | x | x | x
CCCn1c(=S)[nH]c2ccccc2c1=O | 1.17 | i | x | x | x
COc1ccccc1NS(=O)(=O)c1ccc(Cl)c(NC(=S)NC(=O)C2CCCC2)c1 | x | i | x | x | x
CCc1nnc(NC(=O)Cc2ccc(OCc3c(C)noc3C)cc2)s1 | x | i | x | x | x
Cc1ccc(Cl)c(OCCCN(C)Cc2ccccc2)c1 | x | i | x | x | x
COc1ccc(OCCC(=O)OCC(=O)Nc2ccc(S(=O)(=O)N3CCOCC3)cc2)cc1 | 0.1 | i | x | x | x
O=C(/C=C/c1ccc(Cl)cc1)N(c1ccccn1)C1CCCCC1 | -8.14 | -8.14* | -44.0%* | -35.0%* | -34.0%* | KCNQ2 patch conf=+
Cc1ccc2[nH]c(=O)c(CNS(=O)(=O)c3ccccc3)c(-c3ccccc3)c2c1 | x | i | x | x | x
Cc1nc2ccccc2c(=O)n1/N=C/c1cn(-c2ccccc2)nc1-c1cccs1 | -9.06 | -9.06* | -36.0%* | i | i | KCNQ2 patch conf=i
COc1ccc(Nc2ccccc2NC(=O)c2ccccc2Br)cc1 | -9.62 | -9.62* | -22.0%* | i | i | KCNQ2 patch conf=+
CC(Nc1cc(C)cc(C)c1)=[N+](C)CCNS(=O)(=O)c1ccc(Cl)cc1 | x | i | x | x | x
Cc1ccc(OCC(=O)N2CCc3ccccc3C2)c(C)c1 | -7.82 | -7.82* | -30.0%* | i | i | KCNQ2 patch conf=+
O=C(NC(=S)Nc1ccccc1)c1ccc(-c2ccccc2)cc1 | 0.29 | i | x | x | x
Cc1cc(C)n(CC(=O)N/N=C/c2cc([N+](=O)[O-])ccc2O)n1 | 1.29 | i | x | x | x
Cc1cc(C)n2c(Br)c(CN3CCCC(C)C3)nc2n1 (configuration not stated) | x | i | x | x | x
COc1ccccc1-n1c(-c2ccccc2)c[n+]2c1CCc1ccccc1-2 | x | i | x | x | x
C=C(C)c1ccc(C(C)(C)NC(=O)N(Cc2ccccc2)Cc2ccco2)cc1 | -6.92 | -6.92* | -16.5%* | i | i | KCNQ2 patch conf=i
NS(=O)(=O)c1ccc(CCNC(=S)Nc2ccccc2)cc1 | x | i | x | x | x
CCOC(=O)/C(=N\Nc1cc(C(F)(F)F)ccc1Cl)N(CC)CC | -8.91 | -8.91* | i | i | i
Cc1cccc(C)c1OCC(=O)Nc1cccc(-c2nnc(-c3ccccc3)o2)c1 | -9.54 | -9.54* | -27.5%* | i | i | KCNQ2 patch conf=i
COc1ccc(C(=O)c2ccc(Cl)cc2)cc1 | 0.7 | i | x | x | x
